HT1080 IDH1KD tx = qHTS for induction of synthetic lethality in tumor cells producing 2HG: qHTS for the HT-1080-IDH1KD cell line | HT-1080 IDH1 knockdown viability, ATP luminescence, 48 h | Potency, µM (highest dose often 46.1 µM), hits mostly cytotoxic | actives 2% (n = 360,000) | AID 686971, 2013
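HT-1080-IDH1KD cells (IDH1 knocked down), 750/well in RPMI with 5% FBS, treated with compound 48 h at 37 degrees C. Viability by CellTiter-Glo luminescence, normalised to DMSO and no-cell wells; concentration-response curves classed.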
IL-1B inflam inh = qHTS for Inhibitors of Inflammasome Signaling: IL-1-beta AlphaLISA Primary Screen; THP-1 LPS/ATP IL-1B secretion, AlphaLISA, 16 h; active compounds read low; actives 4.7% (n = 360,000); AID 743279, 2014; activity change, % at 57.5 µM; in the data active = activity change below about -50%; inconclusive = mostly about -30% to -49%
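Secreted IL-1B measured by AlphaLISA bead assay after 16 h compound exposure of THP-1 cells; compounds (final up to 57.5 uM) added 1 h before LPS (250 ng/mL) and ATP (1.25 mM) stimulation; lower signal means less secretion.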
HT1080-NT tox = qHTS for induction of synthetic lethality in tumor cells producing 2HG: qHTS for the HT-1080-NT fibrosarcoma cell line. HT-1080-NT fibrosarcoma viability, CellTiter-Glo ATP luminescence, 48 h. Potency, µM (top dose mostly 46.1 µM), most hits filed as cytotoxic. actives 1.6% (n = 360,000). AID 686970, 2013;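 also: NT is the 2HG producing partner of a matched IDH1 knockdown line; nearly all actives have a fitted effect of over 55% in size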
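Compounds were tested in concentration-response format on HT-1080-NT cells for 48 hours at 37 degrees C. Cell viability came from CellTiter-Glo luminescence; curves were classified by r2, response magnitude and activity.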
TDP1 cell noCPT = qHTS for Inhibitors of human tyrosyl-DNA phosphodiesterase 1 (TDP1): qHTS in cells in absence of CPT; Potency, µM (doses to about 46.2 µM), most hits filed as inhibitors; DT40 Tdp1-/- hTDP1 cells, no CPT, ATP luminescence, 48 h; actives 15% (n = 420,000); also: nearly all actives have a fitted effect of over 55% in size
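Luminescent ATP content (CellTiter-Glo) served as the growth readout. Knockout chicken DT40 cells expressing human TDP1 were exposed to compounds without camptothecin for a minimum 48 hr at 37 °C.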
DT40 TDP1 CPT = qHTS for Inhibitors of human tyrosyl-DNA phosphodiesterase 1 (TDP1): qHTS in cells in presence of CPT | chicken DT40 Tdp1-/-;hTDP1 cells + 20 nM CPT, ATP luminescence, 48 h | Potency, µM (doses to about 46.2 µM), actives largely listed as inhibitors | actives 12% (n = 420,000); also: nearly all actives have a fitted effect of over 55% in size
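Chicken DT40 Tdp1-/- cells complemented with human TDP1, 400 cells/well, exposed to compounds plus 20 nM camptothecin for at least 48 h at 37 C; viability read as ATP content by CellTiter-Glo luminescence.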
Each line names hits and unclear results; the compound was inactive in the other large screens. Compounds with a hit are over-represented: about 19% of the library has one in this group of screens. Unless noted, calls follow the shape of the dose curve; as a rule, active = well fitted curve in the direction sought with a large enough effect; inconclusive = small, poorly fitted or top-dose-only effect, or another doubt; inactive = no such curve, though single readings can be large; an effect the other way counts as inactive or inconclusive.

CS/C(=N\S(=O)(=O)c1ccc(Cl)cc1)c1ccccc1	none
CC(=O)Nc1ccc(S(=O)(=O)/N=C2\C(=O)c3ccccc3C([O-])=C2n2cc[n+](-c3ccccn3)c2)cc1	TDP1 cell noCPT 8.2µM, DT40 TDP1 CPT 3.7µM
COc1ccc(C(=O)NC2CCCc3c2cnn3-c2cc(F)cc(F)c2)c(OC)c1OC (centres undefined)	HT1080 IDH1KD tx inconclusive, HT1080-NT tox inconclusive, TDP1 cell noCPT 15µM, DT40 TDP1 CPT 16µM
Cc1cc(C)c(S(=O)(=O)NC2CC3CCC2C3)c(C)c1 (centres undefined)	none
OCCn1c(Cl)nc2ccccc21	none
Cc1cccc(NC(=S)NNc2cccc(Cl)c2)c1	HT1080 IDH1KD tx inconclusive, HT1080-NT tox 23.1µM, TDP1 cell noCPT 18.4µM, DT40 TDP1 CPT 16.4µM
Cc1cc(C)c(S(C)(=O)=O)c(Oc2cccc(C(F)(F)F)c2)n1	DT40 TDP1 CPT inconclusive
CC(=O)N1c2ccc(S(=O)(=O)N3CCC(C(=O)Nc4ccc(C)cn4)CC3)cc2CC1C (centres undefined)	TDP1 cell noCPT inconclusive, DT40 TDP1 CPT inconclusive
COc1ccc(-c2nc(CSc3nncn4c3cc3occc34)c(C)o2)cc1	TDP1 cell noCPT 23µM, DT40 TDP1 CPT 16µM (no result: HT1080 IDH1KD tx, IL-1B inflam inh, HT1080-NT tox)
CC(C)CNS(=O)(=O)c1cc(C(=O)N2CC(C)OC(C)C2)c(Cl)cc1Cl (centres undefined)	TDP1 cell noCPT 23µM, DT40 TDP1 CPT inconclusive
CCOc1ccc(N(CC(=O)Nc2cccc(Cl)c2)S(=O)(=O)c2c(C)noc2C)cc1	HT1080 IDH1KD tx inconclusive, HT1080-NT tox inconclusive, TDP1 cell noCPT 12µM, DT40 TDP1 CPT 13µM
COc1ccc(CCNc2cc(C)nc3c(-c4ccc(Cl)cc4)cnn23)cc1OC	HT1080-NT tox inconclusive, TDP1 cell noCPT 16µM, DT40 TDP1 CPT 21µM
Nc1[nH]c(C(=O)c2ccccc2)c(-c2ccccc2Br)c1C(=O)NCc1ccc(-c2ccccc2)cc1	TDP1 cell noCPT 12µM, DT40 TDP1 CPT 23µM
Cc1ccc(SCc2nc3ccccc3[nH]2)cc1	TDP1 cell noCPT inconclusive, DT40 TDP1 CPT inconclusive
CCS(=O)(=O)N1CC(=O)N(c2cc(C)ccc2C)C(C)(C(=O)NC2CCCCC2)C1 (centres undefined)	none (no result: HT1080 IDH1KD tx, IL-1B inflam inh, HT1080-NT tox)
Cn1cnc(S(=O)(=O)N2CCCCC2c2cc(C(=O)Nc3cccc(C#N)c3)no2)c1 (centres undefined)	DT40 TDP1 CPT inconclusive
CCOC(=O)N1CCN(c2cc(N(C)CCO)c([N+](=O)[O-])c3nonc23)CC1	none
CCn1cc(C(=O)O)c(=O)c2cnc(N3CCN(C(=S)Nc4ccccc4C(F)(F)F)CC3)nc21	TDP1 cell noCPT 29µM
COc1ccc(-n2cc(CNCCc3cscn3)c(-c3ccccc3Cl)n2)cc1	IL-1B inflam inh -63.3, TDP1 cell noCPT 11.6µM, DT40 TDP1 CPT 16.4µM
CCCC(c1nnnn1Cc1ccc(OC)cc1)N1CCC(C(N)=O)CC1 (centres undefined)	none
O=C(C=Cc1ccccc1)c1c[nH]c2ccccc2c1=O	HT1080 IDH1KD tx inconclusive, IL-1B inflam inh -98.2, HT1080-NT tox 8.2µM, TDP1 cell noCPT 6.51µM, DT40 TDP1 CPT 6.51µM
COc1cc2ncnc(N3CCN(C(=O)Nc4ccc(Oc5ccccc5)cc4)CC3)c2cc1OC	TDP1 cell noCPT 11µM, DT40 TDP1 CPT 11µM (no result: HT1080 IDH1KD tx, IL-1B inflam inh, HT1080-NT tox)
Cc1cccn2c(CN3CCCC(c4ccccc4)C3)c(C(=O)N3CCOCC3)nc12 (centres undefined)	TDP1 cell noCPT inconclusive, DT40 TDP1 CPT inconclusive
Cc1ccc(Cl)c2c1NC(=O)C2(O)CC(=O)c1ccc(Br)cc1 (centres undefined)	none
CC1CN(C(=O)N2CCC(C(=O)NCCC3=CCCCC3)CC2)c2ccccc2O1 (centres undefined)	TDP1 cell noCPT inconclusive (no result: HT1080 IDH1KD tx, IL-1B inflam inh, HT1080-NT tox)
O=C(Cc1ccccc1F)NCC(c1ccco1)N1CCCCC1 (centres undefined)	none
Cc1ccc(Cn2cc(CN3CC(N4CCN(Cc5cccc(C)c5)CC4)CS3(=O)=O)nn2)cc1 (centres undefined)	TDP1 cell noCPT inconclusive, DT40 TDP1 CPT inconclusive
COc1ccccc1C(=O)CN1C(=O)NC2(CCc3ccccc32)C1=O (centres undefined)	TDP1 cell noCPT inconclusive, DT40 TDP1 CPT inconclusive
Cc1cc(C(O)c2ncc(-c3ccccc3)[nH]2)ccc1F (centres undefined)	TDP1 cell noCPT inconclusive, DT40 TDP1 CPT 16.4µM
CCN1CC=C2C(C#N)=C(N)C(C#N)(C#N)C(c3cc(Cl)ccc3Cl)C2C1 (centres undefined)	HT1080 IDH1KD tx inconclusive, TDP1 cell noCPT 23µM, DT40 TDP1 CPT 18µM
Cc1cc(O)c(/C=N/OCc2ccc(Cl)cc2Cl)c(=O)o1	TDP1 cell noCPT inconclusive, DT40 TDP1 CPT 14.6µM
CCOc1ccc(OCC)c(NC(=O)C2CCCN(S(=O)(=O)c3ccc(C)cc3)C2)c1 (centres undefined)	TDP1 cell noCPT 16.4µM, DT40 TDP1 CPT 25.9µM
COc1ccc(-c2coc3cc4oc(=O)cc(-c5ccccc5)c4cc23)cc1F	HT1080 IDH1KD tx 3.7µM, HT1080-NT tox 6.5µM, TDP1 cell noCPT 4.6µM, DT40 TDP1 CPT 3.7µM
CCn1cc(C(=O)O)c(=O)c2cnc(N3CCN(C(=S)Nc4ccccc4)CC3)nc21	TDP1 cell noCPT inconclusive, DT40 TDP1 CPT inconclusive
CC(C)c1ccc(S(=O)(=O)/N=C2/C=C(Sc3ncn[nH]3)C(=O)c3ccccc32)cc1	HT1080 IDH1KD tx 4.6µM, IL-1B inflam inh -100, HT1080-NT tox 2.9µM, TDP1 cell noCPT 3.3µM, DT40 TDP1 CPT 2.6µM
COc1ccc(CSC(=N)N)cc1[N+](=O)[O-]	IL-1B inflam inh -60, TDP1 cell noCPT 23µM, DT40 TDP1 CPT 23µM
CCCNC(=O)C(Cc1ccccc1)NC(=O)c1ccc(C(F)(F)F)cc1 (centres undefined)	TDP1 cell noCPT inconclusive
CC(=O)c1cnc2nc(SCc3cccc(C)c3)nn2c1C	TDP1 cell noCPT 15µM, DT40 TDP1 CPT inconclusive
COc1ccc(Cc2nc3ccccc3c(=O)n2N)cc1OC	none

Source: PubChem (National Center for Advancing Translational Sciences (NCATS))
